Experimental data from the supplement of paper PMC9262897, “Low-cost anti-mycobacterial drug discovery using engineered E. coli” (Nature Communications, 2022).
Where a name gives a salt, the structure may show the parent alone. ± gives the standard deviation of the averaged measurements.

Assays:
Test in all cases: growth (OD600 after 10 h); higher = more growth (less inhibition)
[1] = tested on: E. coli TESEC Alr+ wild-type control; details: compound 0.1 mM; raw OD600 reference: median of DMSO wells 0.241, cell-free background 0.041
Procedure: (§1)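 TESEC Mtb Alr E. coli, or the Alr+ wild-type control, in 384-well plates with Prestwick library compounds at 0.1 mM and 1% DMSO, across arabinose induction levels of 1E3 to 1E7 nM. Growth is read as OD600 after 10 h at 37 °C in triplicate biological replicates.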

[2] = tested on: E. coli TESEC Mtb Alr; details: compound 0.1 mM
Procedure: as §1

[3] = tested on: E. coli TESEC Mtb Asd; details: compound 0.1 mM
Procedure: (§2)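 TESEC E. coli strains in which the native enzyme is deleted and replaced by arabinose-inducible Mtb Asd, DapB, CysH or TrpD, each grown in its selective medium. Strains were screened against the Prestwick library at 0.1 mM and 1% DMSO in 384-well format at low and high arabinose induction. Growth is read as OD600 after 10 h in triplicate.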

[4] = tested on: E. coli TESEC Mtb DapB; details: compound 0.1 mM
Procedure: as §2

[5] = tested on: E. coli TESEC Mtb Alr; details: compound 0.1 mM; remark: listed apart in the source
Procedure: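 TESEC Mtb Alr E. coli (ΔaraC ΔtolC ΔentC Δalr ΔdadX, arabinose-inducible Mtb Alr) or the Alr+ wild-type control strain, grown in defined M9-fructose medium without D-alanine in 96-well plates with Prestwick library compounds at 0.1 mM and 1% DMSO. Low Alr induction is 0.1 µM arabinose and high induction is 10 mM arabinose.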

[6] = arabinose 1000 nM, raw OD600 reference: median of DMSO wells 0.294, cell-free background 0.041
[7] = arabinose 10000 nM, raw OD600 reference: median of DMSO wells 0.264, cell-free background 0.041
[8] = arabinose 100000 nM, raw OD600 reference: median of DMSO wells 0.201, cell-free background 0.041
[9] = arabinose 1000000 nM, raw OD600 reference: median of DMSO wells 0.193, cell-free background 0.041
[10] = arabinose 10000000 nM, raw OD600 reference: median of DMSO wells 0.146, cell-free background 0.041
[11] = arabinose induction (level): High, raw OD600 reference: median of DMSO wells 0.331, cell-free background 0.041
[12] = arabinose induction (level): Low, raw OD600 reference: median of DMSO wells 0.417, cell-free background 0.041
[13] = arabinose induction (level): High, raw OD600 reference: median of DMSO wells […], cell-free background 0.041
[14] = arabinose induction (level): Low, raw OD600 reference: median of DMSO wells 0.227, cell-free background 0.041
[15] = arabinose 100 nM, raw OD600 reference: median of DMSO wells 0.413, cell-free background 0.052
[16] = arabinose 10000000 nM, raw OD600 reference: median of DMSO wells […], cell-free background 0.052

SMILES | growth [1] | growth [2, 6] | growth [2, 7] | growth [2, 8] | growth [2, 9] | growth [2, 10] | growth [3, 11] | growth [3, 12] | growth [4, 13] | growth [4, 14] | growth [5, 15] | growth [5, 16]
CCOc1nc2cccc(C(=O)O)c2n1Cc1ccc(-c2ccccc2-c2nnn[nH]2)cc1 [Candesartan] | 0.238 ± 0.0077 | 0.297 ± 0.0053 | 0.285 ± 0.0054 | 0.212 ± 0.023 | 0.222 ± 0.015 | 0.141 ± 0.0058 | 0.292 ± 0.03 | 0.265 ± 0.029 | 0.197 ± 0.0041 | 0.205 ± 0.024 | 0.415 ± 0.0062 | 0.355 ± 0.0055
CO[C@@H]1[C@@H](OC(N)=O)[C@@H](O)[C@H](Oc2ccc3c(O)c(NC(=O)c4ccc(O)c(CC=C(C)C)c4)c(=O)oc3c2C)OC1(C)C [Novobiocin sodium salt] | 0.0431 ± 0.00086 | 0.0437 ± 0.0029 | 0.0409 ± 0.0007 | 0.0461 ± 0.0025 | 0.0415 ± 0.00082 | 0.0423 ± 0.00026 | 0.0533 ± 0.0015 | 0.0535 ± 0.0063 | 0.05077 ± 0.0005 | 0.0501 ± 0.00055 | 0.0617 ± 0.0036 | 0.052 ± 0.0006
Cn1ccnc1S [Methimazole] | 0.257 ± 0.0088 | 0.32 ± 0.018 | 0.275 ± 0.0076 | 0.195 ± 0.011 | 0.191 ± 0.0034 | 0.16 ± 0.0067 | 0.484 ± 0.0095 | 0.417 ± 0.096 | 0.2 ± 0.0098 | 0.262 ± 0.04 | 0.405 ± 0.014 | 0.323 ± 0.009
Cc1cc(C(C)(C)CC(C)(C)C)ccc1OCCOCC[N+](C)(C)Cc1ccccc1 [Methyl benzethonium chloride] | 0.0446 ± 0.0012 | 0.0483 ± 0.0025 | 0.0504 ± 0.002 | 0.0489 ± 0.00059 | 0.04487 ± 0.00031 | 0.04963 ± 0.00035 | 0.0532 ± 0.001 | 0.0608 ± 0.0092 | 0.0545 ± 0.0014 | 0.0542 ± 0.00078 | 0.0556 ± 0.0023 | 0.0529 ± 0.0018
CCCN(CCC)CCc1cccc2c1CC(=O)N2 [Ropinirole HCl] | 0.239 ± 0.0025 | 0.301 ± 0.0083 | 0.251 ± 0.0073 | 0.195 ± 0.025 | 0.18 ± 0.009 | 0.146 ± 0.0056 | 0.379 ± 0.066 | 0.441 ± 0.035 | 0.198 ± 0.013 | 0.211 ± 0.025 | 0.408 ± 0.01 | 0.366 ± 0.0066
C[C@]12CC[C@@H]3c4ccc(O)cc4CC[C@H]3[C@@H]1CCC2=O [Estrone] | 0.185 ± 0.0043 | 0.249 ± 0.0084 | 0.23 ± 0.0023 | 0.187 ± 0.0045 | 0.153 ± 0.0041 | 0.129 ± 0.0036 | 0.281 ± 0.031 | 0.36 ± 0.074 | 0.208 ± 0.026 | 0.201 ± 0.022 | 0.402 ± 0.011 | 0.291 ± 0.0057
CCC(=O)OCC(=O)[C@@]1(OC(=O)CC)[C@@H](C)C[C@H]2[C@@H]3CCC4=CC(=O)C=C[C@]4(C)[C@@]3(Cl)[C@@H](O)C[C@@]21C [Beclomethasone dipropionate] | 0.216 ± 0.0072 | 0.31 ± 0.028 | 0.28 ± 0.018 | 0.179 ± 0.013 | 0.12 ± 0.013 | 0.167 ± 0.0041 | 0.246 ± 0.032 | 0.3 ± 0.031 | 0.22 ± 0.0053 | 0.248 ± 0.035 | 0.442 ± 0.0072 | 0.247 ± 0.018
CCN(CC)CCNC(=O)c1cc(Br)c(N)cc1OC [Bromopride] | 0.243 ± 0.025 | 0.312 ± 0.011 | 0.256 ± 0.0069 | 0.196 ± 0.0058 | 0.181 ± 0.006 | 0.1557 ± 0.00098 | 0.467 ± 0.025 | 0.4797 ± 0.0047 | 0.196 ± 0.014 | 0.256 ± 0.033 | 0.4074 ± 0.0017 | 0.316 ± 0.022
c1ccc(CNc2ncnc3nc[nH]c23)cc1 [Aminopurine, 6-benzyl] | 0.208 ± 0.0066 | 0.243 ± 0.0086 | 0.262 ± 0.006 | 0.19 ± 0.014 | 0.166 ± 0.0054 | 0.149 ± 0.013 | 0.279 ± 0.014 | 0.339 ± 0.072 | 0.169 ± 0.0055 | 0.197 ± 0.022 | 0.416 ± 0.0048 | 0.361 ± 0.0061
CC(C)(C(=O)c1cccnc1)c1cccnc1 [Metyrapone] | 0.246 ± 0.0034 | 0.311 ± 0.017 | 0.273 ± 0.0073 | 0.198 ± 0.0061 | 0.2 ± 0.017 | 0.1411 ± 0.00086 | 0.317 ± 0.017 | 0.428 ± 0.0064 | 0.179 ± 0.015 | 0.188 ± 0.01 | 0.409 ± 0.013 | 0.3383 ± 0.0029
COc1ccc(C(=O)CC(=O)c2ccc(C(C)(C)C)cc2)cc1 [Avobenzone] | 0.116 ± 0.017 | 0.188 ± 0.026 | 0.197 ± 0.016 | 0.176 ± 0.02 | 0.107 ± 0.033 | 0.109 ± 0.0074 | 0.277 ± 0.068 | 0.27 ± 0.0061 | 0.202 ± 0.072 | 0.239 ± 0.055 | 0.247 ± 0.058 | 0.267 ± 0.0055
CC(C)N1CCN(c2ccc(OCC3COC(Cn4cncn4)(c4ccc(Cl)cc4Cl)O3)cc2)CC1 (centres undefined) [Terconazole] | 0.193 ± 0.011 | 0.266 ± 0.023 | 0.266 ± 0.0048 | 0.23 ± 0.022 | 0.205 ± 0.0063 | 0.15383 ± 0.00015 | 0.252 ± 0.021 | 0.397 ± 0.14 | 0.198 ± 0.0065 | 0.223 ± 0.011 | 0.412 ± 0.014 | 0.315 ± 0.019
Cc1cc(-n2c(=O)[nH]c(=O)n(C)c2=O)ccc1Oc1ccc(SC(F)(F)F)cc1 [Toltrazuril] | 0.0494 ± 0.013 | 0.0602 ± 0.032 | 0.0431 ± 0.006 | 0.0449 ± 0.0059 | 0.0576 ± 0.031 | 0.0455 ± 0.0035 | 0.0752 ± 0.012 | 0.203 ± 0.057 | 0.227 ± 0.017 | 0.254 ± 0.016 | 0.0828 ± 0.028 | 0.0543 ± 0.0016
CS(=O)(=O)c1ccc([C@@H](O)[C@@H](CO)NC(=O)C(Cl)Cl)cc1 [Thiamphenicol] | 0.0517 ± 0.0013 | 0.0511 ± 0.0029 | 0.0394 ± 0.00036 | 0.0517 ± 0.0013 | 0.0395 ± 0.0001 | 0.055 ± 0.0011 | 0.0715 ± 0.0096 | 0.0618 ± 0.0034 | 0.0792 ± 0.0018 | 0.0622 ± 0.0072 | 0.301 ± 0.012 | 0.086 ± 0.0081
CNCCC(Oc1ccccc1OC)c1ccccc1 (centres undefined) [Nisoxetine hydrochloride] | 0.206 ± 0.015 | 0.258 ± 0.011 | 0.2337 ± 0.0022 | 0.173 ± 0.004 | 0.153 ± 0.0049 | 0.139 ± 0.0023 | 0.247 ± 0.049 | 0.405 ± 0.026 | 0.149 ± 0.031 | 0.2 ± 0.018 | 0.4 ± 0.011 | 0.346 ± 0.018
CO/N=C(\C(=O)N[C@@H]1C(=O)N2C(C(=O)O)=C(COC(N)=O)CS[C@H]12)c1ccco1 [Cefuroxime sodium salt] | 0.0579 ± 0.0016 | 0.0404 ± 0.0013 | 0.0396 ± 0.00059 | 0.0725 ± 0.0027 | 0.0701 ± 0.0021 | 0.115 ± 0.0014 | 0.213 ± 0.0073 | 0.232 ± 0.0044 | 0.229 ± 0.013 | 0.16 ± 0.009 | 0.04693 ± 0.0004 | 0.169 ± 0.024
COC(=O)Nc1nc2cc([S+]([O-])c3ccccc3)ccc2[nH]1 (centres undefined) [Oxfendazol] | 0.251 ± 0.016 | 0.304 ± 0.014 | 0.2674 ± 0.00072 | 0.195 ± 0.024 | 0.165 ± 0.0037 | 0.1348 ± 0.00046 | 0.276 ± 0.08 | 0.382 ± 0.044 | 0.173 ± 0.0069 | 0.174 ± 0.042 | 0.407 ± 0.011 | 0.312 ± 0.022
